According to PubChem BioAssay AID1476 (National Center for Advancing Translational Sciences (NCATS), 2009):
In all, about 200,000 compounds went through this assay and about 4,500 (2.2%) were called active. Not shown: some 12% with an inconclusive outcome. Shown is part of a subset that was picked to be rich in actives. A number with no mark means an inactive call. Calls follow the shape of the dose curve; as a rule, active = well fitted inhibition curve with a large enough effect; inconclusive = small, poorly fitted or top-dose-only effect, or effect the other way; inactive = flat fitted curve, though single readings scatter.
Also: nearly all actives have a fitted effect of over 40% in size.
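For max response, negative = inhibition in this document: plate controls were enzyme without inhibitor for no effect and buffer without enzyme for full effect.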
Potency is read from the fitted curve at half-maximal effect.

The molecules below were run against Cruzipain (Trypanosoma cruzi) (UniProt P25779) (assay: qHTS Assay for Promiscuous and Specific Inhibitors of Cruzain (without detergent)). Conditions: purified cruzain, Z-FR-AMC fluorescence, no detergent.
Cruzipain (Trypanosoma cruzi), sequence (P25779 123-467 limits assumed): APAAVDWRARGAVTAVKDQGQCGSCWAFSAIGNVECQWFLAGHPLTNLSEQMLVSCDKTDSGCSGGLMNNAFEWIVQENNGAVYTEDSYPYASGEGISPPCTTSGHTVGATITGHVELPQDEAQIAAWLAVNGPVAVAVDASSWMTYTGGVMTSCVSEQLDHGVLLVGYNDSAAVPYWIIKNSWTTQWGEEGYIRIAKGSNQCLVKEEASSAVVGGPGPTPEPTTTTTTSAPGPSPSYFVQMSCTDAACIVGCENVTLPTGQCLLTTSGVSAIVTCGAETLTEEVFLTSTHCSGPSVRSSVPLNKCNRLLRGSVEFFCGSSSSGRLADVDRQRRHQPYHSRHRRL
Outline: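 Detergent-free condition (0.00005% Triton X-100) in acetate buffer pH 5.5 with DTT. 1.5 nM enzyme and compound were pre-mixed 15 min, then 2 uM Z-FR-AMC substrate added; reaction progress from fluorescence change between first and third reads (60 s).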
`CN(Cc1ccccc1)C(=O)c1cn(C)c2ccc(S(=O)(=O)N3CCCCC3)cc2c1=O` was tested, and the max response, negative = inhibition was -10.3%. `COc1ccccc1CNC(=O)CCn1c(=O)c2ccccc2n(CC(=O)Nc2ccc(Br)cc2F)c1=O` gave a max response, negative = inhibition of -7.67%. With `Cc1ccccc1OC/C(O)=C(\C#N)c1nc2ccccc2[nH]1` the Potency was 20 µM (active). `NC(=O)N1CCCC1C(=O)Nc1ccc(Cl)c(Cl)c1` (centres undefined) was tested, and the max response, negative = inhibition was -7.92%. `COc1ccc(Cn2ccnc2SCC(=O)NCc2ccco2)cc1` showed a max response, negative = inhibition of -5.79%. `CCC(C)Nc1oc(-c2ccc(COc3ccc(Cl)cc3)o2)nc1C#N` (centres undefined) was tested, and the max response, negative = inhibition was 2.48%. For `COc1cc(CNCCSc2nnnn2C)ccc1OCc1ccc(Cl)cc1Cl`, the max response, negative = inhibition was 8.01%. For `COC(=O)c1ccc(CSc2nnc(NC(C)C)s2)cc1`, the max response, negative = inhibition was 5.53%. Molecule `CC(C)c1ccc(Cn2c(COc3ccccc3)nc3ccccc32)cc1` has a max response, negative = inhibition of -13.5%. In the case of `O=C(NCCc1csc(-c2ccc(C(F)(F)F)cc2)n1)C(=O)Nc1ccc(F)c(Cl)c1`, the max response, negative = inhibition is reported as -2.67%. In the case of `Cc1nc(-c2ccc(NC(=O)c3cccs3)cc2)cs1`, the max response, negative = inhibition is reported as -25.5%. `Cc1ccc(NC(=O)CSc2nnc3[nH]c(=O)cc(C)n23)cc1Cl` was tested, and the max response, negative = inhibition was -3.39%. Molecule `COC(=O)Cc1ccc(NC(=S)NCc2ccc(Cl)cc2)cc1` has a max response, negative = inhibition of -2.73%. `CCOC(=O)c1c(NC(=O)c2ccc(Br)o2)sc2c1CCCC2` showed a max response, negative = inhibition of -20.9%. In the case of `O=C1C2N=NN(CC(=O)N3N=C(c4cccc5ccccc45)CC3c3ccccc3)C2C(=O)N1c1ccccc1` (centres undefined), the Potency is reported as 5.01 µM (active). `CCC(=O)N1CCc2cc(S(=O)(=O)NC(C(=O)Nc3ccc(C(C)=O)cc3)C(C)C)ccc21` (centres undefined) was tested, and the max response, negative = inhibition was -5.8%. In the case of `Cc1ccc(F)cc1S(=O)(=O)N1CCC(c2nc3ccccc3s2)CC1`, the max response, negative = inhibition is reported as -6.75%. In the case of `CCN(c1ncnc2c1cnn2-c1ccc(C)cc1)C1CCCCC1`, the max response, negative = inhibition is reported as 2.47%. Work on `COc1cccc(C(=O)c2sc3nc(-c4ccccc4)cc(C(F)(F)F)c3c2N)c1` yielded a max response, negative = inhibition of -13.2%. Molecule `OC(COc1ccc2c(c1)CCC2)CN1CCN(c2cccc(Cl)c2)CC1` (centres undefined) has a max response, negative = inhibition of 1.52%. For `O=c1cnc2cnc(Nc3ccccc3)nc2n1Cc1ccc(F)cc1`, the Potency was 20 µM (active). With `O=C(Nc1nc2ccccc2s1)c1ccc2c(c1)OCO2` the max response, negative = inhibition was -5.87%. For `Cc1ccc(N2C(=O)C3C(c4ccccc4)(C2=O)C3(c2ccccc2)c2ccccc2)cc1` (centres undefined), the Potency was 25.1 µM (active). `Cc1ccc(NC(=O)C2CCCN2S(=O)(=O)c2cccc3cccnc23)c(C)c1` (centres undefined) gave a max response, negative = inhibition of -5.43%. In the case of `CCc1ccc(NC(=O)CN2CCSc3ccc(S(=O)(=O)N4CCCC4)cc32)cc1`, the max response, negative = inhibition is reported as -26.3%. For `CCCCC(=O)Nc1nc(C)c(-c2csc(Nc3ccc(Cl)cc3)n2)s1`, the Potency was 7.94 µM (active). `Nc1c(C(=O)NCc2ccccc2)nnn1Cc1cccc(Cl)c1` was tested, and the max response, negative = inhibition was -27.5%. With `Cc1ccc(Oc2ccc3c(c2)C(=O)N(c2cccc4cccnc24)C3=O)cc1` the Potency was 25.1 µM (active). `CCc1cc(C(N)=O)c(NC(=O)c2ccc(OC)cc2)s1` gave a max response, negative = inhibition of -3.04%. For `COc1ccc(/C=N/NC(=O)c2ccc(Cl)cc2)cc1COC(C)=O`, the max response, negative = inhibition was 7.25%. Molecule `COCCNC(=O)c1ccc2c(c1)N=C(C)c1cc(C)ccc1S2` has a max response, negative = inhibition of 12.7%. For `Cc1cc(C)c2oc(-c3cccc(NC(=O)c4cccc(F)c4)c3C)nc2c1`, the max response, negative = inhibition was -10.4%. `CCc1nn(CCCC(=O)NCc2ccccc2OC)c(=O)c2cc3occc3n12` was tested, and the max response, negative = inhibition was -6.49%. Work on `CSCCC(NS(=O)(=O)c1ccc2c(c1)oc(=O)n2C)C(=O)NCc1ccccc1` (centres undefined) yielded a max response, negative = inhibition of -13%. `CC1=CC(=C(C#N)c2nc3ccccc3s2)C=C(C)N1c1ccc(F)cc1F` was tested, and the Potency was 31.6 µM (active). `CCOC(=O)C1CCN(c2ncnc3c2c(-c2ccccc2)cn3-c2cccc(C)c2)CC1` showed a max response, negative = inhibition of 9.85%. `COC(=O)c1cc(NC(=O)c2sc3ccccc3c2Cl)cc(C(=O)OC)c1` was tested, and the max response, negative = inhibition was -7.2%. With `CN1c2ccc(Cl)cc2-c2nc(SCC(=O)Nc3cc(F)ccc3F)ncc2S1(=O)=O` the Potency was 12.6 µM (active). With `CCOc1cccc(C(=O)Nc2nnc(-c3cccs3)s2)c1` the Potency was 15.8 µM (active). For `c1ccc(CSc2ncnc3c2sc2nc(N4CCOCC4)c4c(c23)CCCC4)cc1`, the Potency was 3.16 µM (active). Work on `N#CCSc1nc2ccccc2c(=O)n1-c1ccccc1` yielded a max response, negative = inhibition of 3.22%. Molecule `Cc1ccc(S(=O)(=O)N(CC(=O)Nc2ccc(Cl)cc2Cl)c2ccccc2C)cc1` has a max response, negative = inhibition of -29.7%. Molecule `O=C(CSc1nc(Nc2ccc(F)c(F)c2)c2ccccc2n1)c1ccc(Cl)cc1` has a max response, negative = inhibition of -24.6%. `Cc1ccc(Cl)cc1NC(=O)NC1COc2ccccc2C1` (centres undefined) gave a max response, negative = inhibition of -7.18%. With `O=C(COC(=O)c1c2c(nc3ccccc13)/C(=C\c1cccs1)CCC2)Nc1ccccc1Cl` the Potency was 31.6 µM (active). Work on `Cc1ccc2oc(=O)c3cnn(CC(=O)N4CCN(c5cccc(Cl)c5)CC4)c3c2c1` yielded a max response, negative = inhibition of -11.7%. For `O=C(Nc1cccc(F)c1)c1ccc(S(=O)(=O)N2CCCC2)cc1`, the max response, negative = inhibition was 6.1%. `Cc1ccc2c(c1)c1c(c(=O)n(-c3ccccc3)c(=O)n1CC(=O)c1ccc(Cl)cc1)n2C` was tested, and the max response, negative = inhibition was 12.5%. Work on `Cc1ccccc1CNC(=O)c1ccc(NC(=O)N2CCCCc3ccccc32)cc1` yielded a max response, negative = inhibition of -9.89%. `Cc1cccc(N=C2NC(=O)/C(=C/c3cn(C)c4ccccc34)S2)c1` was tested, and the Potency was 31.6 µM (active). In the case of `COc1ccc(C(=O)Nc2onc3c2CCCC3)cc1`, the max response, negative = inhibition is reported as -6.11%. In the case of `COc1ccccc1N1CCN(C(=O)Cn2nnc(-c3cccs3)n2)CC1`, the max response, negative = inhibition is reported as -5.5%. Work on `CCOc1cccc2sc(N3CCN(C(=O)C4CC4)CC3)nc12` yielded a max response, negative = inhibition of 4.68%. For `Cc1ccccc1NC(=O)Cn1c(=O)n(CC2CCC(C(=O)NCCc3ccccc3)CC2)c(=O)c2ccccc21` (centres undefined), the max response, negative = inhibition was 3.54%. `CCc1ccccc1NC(=O)c1cc(-c2ccc3c(c2)OCO3)on1` gave a max response, negative = inhibition of -1.06%. `CCCOc1ccc(C(=O)Nc2ccc3oc(-c4cccc(Cl)c4Cl)nc3c2)cc1` gave a max response, negative = inhibition of 7.94%. Molecule `O=C(CSc1ncc(-c2ccccc2)[nH]1)Nc1ccc(F)cc1F` has a max response, negative = inhibition of 8.99%. For `O=C(Nc1nc(-c2ccc3c(c2)OCO3)cs1)c1ccncc1`, the max response, negative = inhibition was -29.2%. `CC(C)(C)C1C/C(=C/c2ccco2)C(=O)/C(=C/c2ccco2)C1` (centres undefined) showed a max response, negative = inhibition of 22.8%. Molecule `COc1cc2nc(SCc3ccc(F)cc3)n3nc(CCn4c(C)nc5ccccc54)nc3c2cc1OC` has a max response, negative = inhibition of -7.57%. `CCCCCCC(=O)Nc1nc(C)c(-c2csc(Nc3cc(Cl)ccc3OC)n2)s1` was tested, and the Potency was 3.16 µM (active). For `CC1(c2ccccc2)CC(C)(C)N(C(=O)c2cc([N+](=O)[O-])cc([N+](=O)[O-])c2)c2ccccc21` (centres undefined), the Potency was 25.1 µM (active). `Cc1cc(C(=O)N/N=C/c2ccc(O)c([N+](=O)[O-])c2)c(C)n1-c1ccc(F)cc1` was tested, and the Potency was 10 µM (active). `Cc1cc(Br)ccc1NC(=O)Cn1cnc2sc(C)c(S(=O)(=O)N3CCN(C)CC3)c2c1=O` showed a max response, negative = inhibition of -2.69%. `COc1cc(NC(=O)Cn2c(=O)n(Cc3ccco3)c(=O)c3oc4ccccc4c32)cc(OC)c1` gave a max response, negative = inhibition of -21.5%. `O=C(c1ccc(Cl)cc1)c1cnc(Nc2ccccc2)s1` was tested, and the Potency was 15.8 µM (active). Work on `Cc1ccc(Cl)cc1NC(=O)CSc1nccn1C` yielded a max response, negative = inhibition of 1.47%. Molecule `Cc1cccc(-n2c(C)cc(/C=N/NC(N)=S)c2C)c1` has a max response, negative = inhibition of -26.1%. `CCC(=O)N1c2ccccc2CC1C(=O)N1CCN(c2ccccc2)CC1` (centres undefined) was tested, and the max response, negative = inhibition was 7.34%. For `O=c1[nH]c2cc(Br)ccc2n2cccc12`, the max response, negative = inhibition was 11.1%. `Cc1ccc(NC(=O)Cn2c(=O)n(-c3ccccc3)c(=O)c3c4c(sc32)CCCC4)cc1` gave a max response, negative = inhibition of -7.31%. `COC(=O)c1ccc(C2C(C(=O)Nc3ccccc3)=C(C)Nc3nc4ccccc4n32)cc1` (centres undefined) showed a max response, negative = inhibition of -6.78%. `Cc1nc2ccccn2c(=O)c1NC(=O)c1c(F)cccc1F` gave a max response, negative = inhibition of -1.01%. In the case of `COc1ccc(S(=O)(=O)N2CCN(c3ncnc4c(-c5ccccc5)nsc34)CC2)cc1`, the Potency is reported as 20 µM (active). Molecule `Cc1cccc(NC(c2cccc(F)c2)c2ccc3ccc(C)nc3c2O)n1` (centres undefined) has a max response, negative = inhibition of 9.47%. `Cc1ccccc1CS(=O)(=O)CC1Nc2ccc(C(=O)NCc3ccc(Cl)cc3)cc2NC1=O` (centres undefined) showed a max response, negative = inhibition of -11.5%. Molecule `COc1ccc(Nc2cc(=O)oc3ccccc23)cc1` has a max response, negative = inhibition of -23.8%. `CSc1cccc(NC(=O)CN2C(=O)CCc3cc(S(=O)(=O)N4CCCCC4)ccc32)c1` gave a max response, negative = inhibition of -6.74%. Molecule `Fc1ccc(-c2nn(-c3ccccc3Cl)c3c2cnc2ccccc23)cc1` has a max response, negative = inhibition of 4.61%. `CCCc1cc(=O)[nH]c(SCC(=O)c2cc(C)n(CCC)c2C)n1` gave a max response, negative = inhibition of -4.28%. In the case of `C=CCNc1nnc(SCC(=O)N2CCCCC2)c2ccccc12`, the Potency is reported as 20 µM (active). For `COc1ccc(OCCCn2c(C)nc3cc(C)c(C)cc32)cc1`, the max response, negative = inhibition was 11.2%. `CCNc1ncc2ncc(=O)n(CCc3ccccc3)c2n1` gave a max response, negative = inhibition of 5.65%. `CC(C)NC(=O)CSc1nnc(COc2ccccc2Cl)o1` gave a max response, negative = inhibition of -5.33%. `CCOC(=O)c1ccc(-c2ccc(/C=C(\C#N)C(=O)Nc3ccc(C)cc3)o2)cc1` showed a max response, negative = inhibition of -9.9%. `Cc1nc(C)c(-c2csc(NCCc3ccccc3)n2)s1` gave a max response, negative = inhibition of -11.5%. Work on `COc1ccc(S(=O)(=O)N2CCCC(C(=O)Nc3ccc(NC(=O)c4ccccn4)cc3)C2)cc1` (centres undefined) yielded a max response, negative = inhibition of -11.4%. In the case of `COC(=O)c1sccc1N/N=C(\C)c1ccc(F)c(Cl)c1`, the Potency is reported as 20 µM (active). For `Cc1nn(-c2ccccn2)c2c1C(c1ccncc1)C1=C(CC(C)(C)CC1=O)N2` (centres undefined), the max response, negative = inhibition was -9%.
